Laboratory results reported in PubChem BioAssay AID1159580 (chemical genetic matrix, 2015).
Hit rate of the full screen: of about 5,500 compounds, about 2,000 (36%) were called active. Roughly 18% stayed inconclusive and do not appear here. Rule as the data show it: active = normalized growth mostly below about 0.91 (no sharp cut-off); inconclusive = no clear call, values can overlap the other calls; inactive = mostly above about 0.92. Some of the results follow.

Assay: chemical genetic growth profiling, strain panel (AID 1159580);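 also: tested at 20 µM; growth read once vehicle control cultures reached saturation at 30 °C; 1 = growth at the plate median or of vehicle wells; lower values mean less growth of the strain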
Conditions: growth OD

Measured: normalized growth

FC(F)(F)c1cccc(N2CCNCC2)c1
inactive: S. cerevisiae deletion strains, locus YJL187C, strain SWE1, stronger effect = lower value 0.999 | S. cerevisiae deletion strains, locus YJR043C, strain POL32, stronger effect = lower value 1 | S. cerevisiae deletion strains, locus YJR075W, strain HOC1, stronger effect = lower value 0.958 | S. cerevisiae deletion strains, locus YKL009W, strain mrt4, stronger effect = lower value 1 | S. cerevisiae deletion strains, locus YKL068W, stronger effect = lower value 0.997 | S. cerevisiae deletion strains, locus YKL085W, strain MDH1 (second series), stronger effect = lower value 0.995 | S. cerevisiae deletion strains, locus YKL085W, strain MDH1, stronger effect = lower value 0.995 | S. cerevisiae deletion strains, locus YKL160W, strain elf1, stronger effect = lower value 0.988 | S. cerevisiae deletion strains, locus YKL190W, strain CNB1, stronger effect = lower value 1.01 | S. cerevisiae deletion strains, locus YKR001C, strain vps1, stronger effect = lower value 0.992 | S. cerevisiae deletion strains, locus YKR026C, strain gcn3, stronger effect = lower value 1 | S. cerevisiae deletion strains, locus YKR091W, strain srl3, stronger effect = lower value 0.997 | S. cerevisiae deletion strains, locus YLL001W, strain dnm1, stronger effect = lower value 0.982 | S. cerevisiae deletion strains, locus YLL026W, stronger effect = lower value 0.991 | S. cerevisiae deletion strains, locus YLL041C, strain sdh2, stronger effect = lower value 1 | S. cerevisiae deletion strains, locus YLR027C, strain aat2, stronger effect = lower value 0.993 | S. cerevisiae deletion strains, locus YLR039C, strain RIC1, stronger effect = lower value 1.04 | S. cerevisiae deletion strains, locus YLR058C, strain SHM2, stronger effect = lower value 1.01 | S. cerevisiae deletion strains, locus YLR102C, strain apc9, stronger effect = lower value 0.984 | S. cerevisiae deletion strains, locus YLR221C, strain rsa3, stronger effect = lower value 0.993 | S. cerevisiae deletion strains, locus YLR258W, strain gsy2, stronger effect = lower value 0.981 | S. cerevisiae deletion strains, locus YLR262C, strain YPT6 (second series), stronger effect = lower value 0.981 | S. cerevisiae deletion strains, locus YLR262C, strain YPT6, stronger effect = lower value 0.991 | S. cerevisiae deletion strains, locus YLR268W, strain sec22, stronger effect = lower value 0.993 | S. cerevisiae deletion strains, locus YLR320W, strain mms22, stronger effect = lower value 0.968 | S. cerevisiae deletion strains, locus YLR330W, strain CHS5, stronger effect = lower value 1 | S. cerevisiae deletion strains, locus YLR342W, strain FKS1 (second series), stronger effect = lower value 0.937 | S. cerevisiae deletion strains, locus YLR342W, strain FKS1, stronger effect = lower value 0.997 | S. cerevisiae deletion strains, locus YLR357W, strain rsc2, stronger effect = lower value 0.989 | S. cerevisiae deletion strains, locus YLR370C, strain arc18, stronger effect = lower value 1.01 | S. cerevisiae deletion strains, locus YLR371W, strain rom2, stronger effect = lower value 0.98 | S. cerevisiae deletion strains, locus YLR384C, strain iki3, stronger effect = lower value 0.975 | S. cerevisiae deletion strains, locus YLR418C, strain cdc73, stronger effect = lower value 0.992 | S. cerevisiae deletion strains, locus YML016C, strain PPZ1, stronger effect = lower value 1.01 | S. cerevisiae deletion strains, locus YML032C, strain rad52, stronger effect = lower value 0.965 | S. cerevisiae deletion strains, locus YML120C, strain ndi1, stronger effect = lower value 0.999 | S. cerevisiae deletion strains, locus YML124C, strain tub3, stronger effect = lower value 0.991 | S. cerevisiae deletion strains, locus YMR058W, strain fet3, stronger effect = lower value 1.01 | S. cerevisiae deletion strains, locus YMR078C, strain ctf18, stronger effect = lower value 0.986 | S. cerevisiae deletion strains, locus YMR125W, strain sto1, stronger effect = lower value 0.968 | S. cerevisiae deletion strains, locus YMR129W, stronger effect = lower value 1.01 | S. cerevisiae deletion strains, locus YMR205C, strain PFK2, stronger effect = lower value 0.965 | S. cerevisiae deletion strains, locus YMR223W, strain ubp8, stronger effect = lower value 0.981 | S. cerevisiae deletion strains, locus YMR231W, strain pep5, stronger effect = lower value 0.999 | S. cerevisiae deletion strains, locus YMR263W, strain SAP30, stronger effect = lower value 0.999 | S. cerevisiae deletion strains, locus YMR307W, strain GAS1, stronger effect = lower value 0.996 | S. cerevisiae deletion strains, locus YNL067W, strain RPL9B, stronger effect = lower value 1.01 | S. cerevisiae deletion strains, locus YNL071W, strain lat1, stronger effect = lower value 0.996 | S. cerevisiae deletion strains, locus YNL153C, strain GIM3, stronger effect = lower value 1.01 | S. cerevisiae deletion strains, locus YNL209W, strain ssb2, stronger effect = lower value 0.994 | S. cerevisiae deletion strains, locus YNL233W, strain BNI4, stronger effect = lower value 1 | S. cerevisiae deletion strains, locus YNL248C, strain rpa49, stronger effect = lower value 1 | S. cerevisiae deletion strains, locus YNL250W, strain rad50, stronger effect = lower value 1.01 | S. cerevisiae deletion strains, locus YNL271C, strain bni1, stronger effect = lower value 0.978 | S. cerevisiae deletion strains, locus YNL298W, strain CLA4, stronger effect = lower value 0.992 | S. cerevisiae deletion strains, locus YNL307C, strain MCK1, stronger effect = lower value 0.992 | S. cerevisiae deletion strains, locus YNL322C, strain KRE1 (second series), stronger effect = lower value 0.986 | S. cerevisiae deletion strains, locus YNR049C, strain mso1, stronger effect = lower value 1.01 | S. cerevisiae deletion strains, locus YNR052C, strain pop2, stronger effect = lower value 0.985 | S. cerevisiae deletion strains, locus YOL006C, strain TOP1, stronger effect = lower value 1.04 | S. cerevisiae deletion strains, locus YOL012C, strain htz1 0.923 | S. cerevisiae deletion strains, locus YOL147C, strain pex11, stronger effect = lower value 0.989 | S. cerevisiae deletion strains, locus YOR001W, strain rrp6, stronger effect = lower value 0.985 | S. cerevisiae deletion strains, locus YOR061W, strain CKA2, stronger effect = lower value 1.01 | S. cerevisiae deletion strains, locus YOR069W, strain VPS5, stronger effect = lower value 1 | S. cerevisiae deletion strains, locus YOR070C, strain gyp1, stronger effect = lower value 0.995 | S. cerevisiae deletion strains, locus YOR080W, strain dia2, stronger effect = lower value 0.98 | S. cerevisiae deletion strains, locus YOR083W, strain WHI5, stronger effect = lower value 1.03 | S. cerevisiae deletion strains, locus YOR106W, strain vam3, stronger effect = lower value 1 | S. cerevisiae deletion strains, locus YOR136W, strain idh2, stronger effect = lower value 0.987 | S. cerevisiae deletion strains, locus YOR144C, strain elg1, stronger effect = lower value 0.983 | S. cerevisiae deletion strains, locus YOR184W, strain ser1, stronger effect = lower value 1.03 | S. cerevisiae deletion strains, locus YOR265W, strain rbl2, stronger effect = lower value 0.993 | S. cerevisiae deletion strains, locus YOR270C, strain vph1, stronger effect = lower value 1.07 | S. cerevisiae deletion strains, locus YOR290C, strain snf2, stronger effect = lower value 0.973 | S. cerevisiae deletion strains, locus YOR316C, strain cot1, stronger effect = lower value 0.997 | S. cerevisiae deletion strains, locus YPL051W, strain arl3, stronger effect = lower value 0.993 | S. cerevisiae deletion strains, locus YPL055C, strain LGE1, stronger effect = lower value 1 | S. cerevisiae deletion strains, locus YPL078C, strain atp4, stronger effect = lower value 1.01 | S. cerevisiae deletion strains, locus YPL106C, strain sse1, stronger effect = lower value 0.947 | S. cerevisiae deletion strains, locus YPL240C, strain hsp82, stronger effect = lower value 0.989 | S. cerevisiae deletion strains, locus YPR119W, strain clb2, stronger effect = lower value 0.984 | S. cerevisiae deletion strains, locus YPR141C, strain kar3, stronger effect = lower value 0.988 | S. cerevisiae deletion strains, locus YPR163C, strain tif3, stronger effect = lower value 0.989 | S. cerevisiae deletion strains, locus YPR167C, strain met16, stronger effect = lower value 0.988 | S. cerevisiae deletion strains, strain wtn01, stronger effect = lower value 0.966 | S. cerevisiae strains, strain wild type, stronger effect = lower value 1.01
